An excerpt weighted towards active compounds, which were near 9% of everything screened.
ALDH1A1 block – ALDH1A1 (human) enzyme inhibition; Purified ALDH1A1, NADH fluorescence, propionaldehyde substrate; Potency, µM (highest dose often 75.3 µM), hits mostly inhibitors; hit rate 7.3% among 220,000; AID 1030
Target sequence (P00352 whole entry, looked up): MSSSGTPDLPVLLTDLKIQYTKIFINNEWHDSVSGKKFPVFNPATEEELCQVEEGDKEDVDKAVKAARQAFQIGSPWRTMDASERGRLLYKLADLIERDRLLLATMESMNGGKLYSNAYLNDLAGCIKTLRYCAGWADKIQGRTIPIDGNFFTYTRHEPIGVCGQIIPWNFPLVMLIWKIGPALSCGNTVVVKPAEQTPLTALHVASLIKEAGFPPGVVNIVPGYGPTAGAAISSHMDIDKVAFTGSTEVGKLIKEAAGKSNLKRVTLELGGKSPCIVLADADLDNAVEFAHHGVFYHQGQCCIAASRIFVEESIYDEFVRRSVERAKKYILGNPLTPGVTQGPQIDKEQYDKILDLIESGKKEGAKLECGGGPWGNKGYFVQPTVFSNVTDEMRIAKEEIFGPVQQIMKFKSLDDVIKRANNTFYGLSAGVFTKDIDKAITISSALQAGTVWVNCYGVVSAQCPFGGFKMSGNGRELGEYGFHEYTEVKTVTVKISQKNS
LMNA splice mod – changes lamin A minigene splicing in HeLa cells; HeLa LMNA splicing GFP/RFP minigene ratio, 48 h; hit rate 0.01% among 200,000; AID 1487; Potency, µM (top dose mostly 46.1 µM), most hits filed as inhibitors; active means well fitted inhibition curve with a large enough effect in the signal ratio, with a control signal flat, not every such curve was filed as active; inconclusive means small, poorly fitted or top-dose-only effect, or effect the other way, or a change in a side signal; the % refers to the signal ratio
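Read-out is the ratio of GFP to DsRed2 object intensity, acquired by 488 nm laser-scanning cytometry on HeLa lamin A-EGFP minigene reporter cells. Compound incubation 48 hrs at 37 °C in Opti-MEM with 2% FBS; DMSO 0.5% final.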
HPGD inh – blocks human HPGD enzyme activity. purified HPGD, NADH fluorescence kinetic, PGE2 substrate. Potency, µM, hits mostly inhibitors. hit rate 4.3% among 150,000. P15428. AID 894
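20 nM HPGD preincubated 15 min at room temperature with compound in 50 mM Tris-HCl pH 8, 0.01% Tween 20. Started with 1 mM NAD+ and 30 uM prostaglandin E2; NADH fluorescence (360/450 nm) read 5 times over 30-s intervals, last minus first.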
Luc counter – blocks Kinase-Glo luciferase, a counter-screen artifact | Kinase-Glo luciferase, ATP luminescence, 8 min | Potency, µM (highest dose often 38.3 µM), actives largely listed as inhibitors | hit rate 0.28% among 200,000 | AID 1379; active means well fitted curve in the direction sought with a large enough effect; inconclusive means small, poorly fitted or top-dose-only effect, or another doubt; inactive means no such curve, though single readings can be large; an effect the other way counts as inactive or inconclusive; further: nearly all actives have a fitted effect of over 60% in size
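Inhibition of Kinase-Glo luciferase light generation was assessed at 10 uM ATP in pH 7.2 imidazole buffer, with luminescence measured after eight minutes at ambient temperature.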
IMPase Li cell – IMPase inhibition in cells with lithium potentiation. CHO-M1 cells, IP1 TR-FRET (IP-One), carbachol + lithium. AID 1457. Potency, µM (titrated, usually from 59.4 µM), hits mostly inhibitors. hit rate 0.35% among 210,000; active means well fitted curve in the direction sought with a large enough effect; inconclusive means small, poorly fitted or top-dose-only effect, or another doubt; inactive means no such curve, though single readings can be large; an effect the other way counts as inactive or inconclusive;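 further: IP1 builds up when IMPase is blocked and the TR-FRET signal falls; nearly all actives have a fitted effect of over 50% in size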
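Steps: plate 2000 CHO-M1 cells per well and culture 16–30 h; add compound and lithium; incubate 30 min, 37C; add d2-IP1 tracer and Eu cryptate anti-IP1 antibody in lysis buffer; read after 10 min at room temperature.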
Numbers stand for hits; – = inactive; ? = inconclusive; · = no result shown; ! = not confirmed by another sample; [ ] = another dose, or the depositor's remark. Unless noted, the call rests on the fitted dose curve; in most records, active means well fitted inhibition curve with a large enough effect (not every such curve was filed as active); inconclusive means small, poorly fitted or top-dose-only effect, or another doubt; inactive means no such curve, though single readings can be large or run the other way.

SMILES	ALDH1A1 block	LMNA splice mod	HPGD inh	Luc counter	IMPase Li cell
O=C(Nc1ccc2c(c1)OCO2)c1ccc(N2CCCC2)c([N+](=O)[O-])c1	16µM	?	–	–	–
COc1ccc(OC)c(C2=Nn3c(nnc3-c3ccncc3)SC2)c1	–	·	–	–	·
O=C(CSc1nnc(CNC(=O)c2ccco2)o1)Nc1nc2ccccc2s1	–	·	·	–	–
CCOc1ccc(C(C)=O)cc1CN1C(=O)NC2(CCCCCCC2)C1=O	?	–	·	–	–
COc1cccc([C@@H]2Oc3ccc(Br)cc3C[C@H]2OC(=O)Nc2ccc(OC(F)F)cc2)c1	–	·	–	–	–
CN(C)/C=C1/C(=O)N(c2ccc([N+](=O)[O-])cc2)N=C1c1ccccc1	15.8µM	?	–	–	–
COc1ccc([N+](=O)[O-])cc1NC(=S)NC(NC(=O)C(c1ccccc1)c1ccccc1)C(Cl)(Cl)Cl (stereo not given)	20µM	?	–	–	–
CCOc1ccc(NC(=O)N(C(C)C)C2CCN(C(C)=O)CC2)cc1	·	–	·	·	·
CCC(CC)C(=O)N1CCc2cc(OC)c(OC)cc2C1COc1ccc(C(=O)OC)cc1 (stereo not given)	·	–	·	·	·
COc1ccc(Cl)cc1NC(=S)NNC(=O)c1cccs1	10µM	–	·	–	–
COCCOC(=O)C1=C(C)NC(SCC(=O)NC(C)(C)C)=C(C#N)C1c1ccco1 (stereo not given)	–	–	15.8µM	–	–
NC(=O)CSc1nnnn1-c1ccccc1Cl	?	–	·	–	–
NC(=O)c1ccc(-n2nnnc2Oc2ccccc2)cc1	–	–	–	–	–
CCn1c(SCC(=O)c2ccccc2)nnc1-c1cnccn1	–	–	17.8µM	–	–
O=C(Nc1ccc(Br)cc1)C(c1ccccc1)c1ccccc1	–	–	·	–	–
Cc1c(Cl)cccc1-n1ncc(C(=O)N2CCc3ccccc3C2)c1C1CCN(C(=O)OC(C)(C)C)CC1	·	–	·	·	·
Cc1cccc(NC(=S)N2CCn3cccc3C2c2cccnc2)c1 (stereo not given)	?	–	–	–	–
CC(C)c1nc(SCC(=O)Nc2nc3c(s2)CCCC3)c2ccccc2n1	–	?	?	–	–
CCN1C(=O)C(Cc2nc3ccccc3c(=O)n2C)c2ccccc21 (stereo not given)	?	–	–	–	–
COc1ccccc1NC(=O)C1=C(C)NC(SCC(=O)c2ccccc2)=C(C#N)C1c1ccco1 (stereo not given)	14.1µM	–	?	–	–
Cc1ccc(C)c2c3c([nH]c12)-c1nonc1CC3	22µM	–	–	–	–
C=CCN1C(=O)/C(=C\c2ccco2)C(C(=O)OC)=C1C	–	–	32µM	–	–
CCOc1ccc(OCCCN(C)C)cc1	14.1µM	–	–	–	–
COc1ccc(OC)c(NC(=O)CSC2=C(C#N)C(c3ccco3)C3=C(CCCC3=O)N2)c1 (stereo not given)	?	?	–	–	–
COc1ccc(CN(C(=O)Nc2ccccc2)c2ccccn2)cc1OC	·	–	·	·	·
SMILES	ALDH1A1 block	LMNA splice mod	HPGD inh	Luc counter	IMPase Li cell
COc1ccc(N2CCN(C(=O)c3cccc(F)c3)CC2)c([N+](=O)[O-])c1	?	–	·	–	–
O=C(COC(=O)c1ccc(CO)cc1)NCc1cccs1	–	–	31.6µM	–	–
O=C(NCc1nnc(SCC(=O)N2CCCc3ccccc32)o1)c1c(F)cccc1Cl	–	·	·	–	–
O=C(c1csc2c1CCCCC2)N1CCN(c2ncccn2)CC1	20µM	–	–	–	–
S=c1cnc2ccccc2[nH]1	3.16µM	–	·	–	–
N#C[C@@H]1[C@@H]2C(=O)N(c3ccc4c(c3)OCCO4)C(=O)[C@@H]2C2c3ccccc3C=CN21 (stereo not given in full)	?	–	?	–	–
CCc1cc(SC#N)cc(CC)c1NC(=O)CCl	14.1µM	?	?	–	–
O=C(O)c1c(Cl)cccc1Cl	–	·	–	·	–
CCCc1[nH]nc2c1C(c1ccc(OCCN3CCOCC3)c(OC)c1)C(C#N)=C(N)O2 (stereo not given)	–	–	–	–	–
CCCCOC(=O)Nc1cccc(C(C)=O)c1	–	?	28µM	–	–
O=C(CCc1nnc(C2CCCCC2)o1)N1CCN(Cc2ccccc2)CC1	–	–	·	–	–
CSc1cccc(NC(=S)N(CCCN2CCCC(C)C2)Cc2cccs2)c1 (stereo not given)	–	·	·	–	–
CCOc1ccc(N2CC(C(=O)NC3=NCCS3)CC2=O)cc1 (stereo not given)	–	–	·	–	–
O=C1CC(N2CCN(c3cccc(C(F)(F)F)c3)CC2)C(=O)N1c1ccc(F)cc1 (stereo not given)	–	–	–	–	–
C=CCNc1nnc(SC2CC(=O)N(c3ccc(OCCC)cc3)C2=O)s1 (stereo not given)	0.56µM	?	14µM	–	–
O=C(Nc1ccc(N2CCOCC2)c(Cl)c1)c1ccccc1F	?	–	16µM	–	–
CC(N)(C(=O)O)c1cccc(CC(=O)O)c1 (stereo not given)	–	·	·	·	–
COc1ccc(CCN2CC(C#N)=C3c4cc(OC)c(OC)cc4CCN3C2)cc1OC	?	–	7.1µM	–	–
COc1cc(NC(=S)NC(=O)c2ccccc2C)ccc1NC(=O)c1cccs1	25.1µM	?	?	–	–
CCOP(=O)(OCC)C(NC(=O)/C=C/c1ccc(OC)cc1)c1ccccc1 (stereo not given)	–	·	·	·	–
CC(C)=CCc1c2c(c3occ(-c4ccc(O)cc4)c(=O)c3c1O)C=CC(C)(C)O2	25µM	?	–	–	–
CCOC(=O)Cn1nnnc1C(CC)N(Cc1cc2c(C)cc(C)cc2[nH]c1=O)C1CCCC1 (stereo not given)	17.8µM	–	–	–	–
COc1ccc(NC(=O)N/C=C/c2ccccc2)cc1	–	–[9.22 µM]	·	–	–
O=[N+]([O-])c1cccc(NC(=S)NCCc2ccccc2)c1	–	?	7.9µM	–	–
O=C1Nc2ccccc2C1=Nc1cccc2ncccc12	–[13.5 µM]	·	–	–[7.66 µM]	–
SMILES	ALDH1A1 block	LMNA splice mod	HPGD inh	Luc counter	IMPase Li cell
CN(C)c1ccc(C(=S)N2CCN(c3ccccc3)CC2)cc1	13µM	?	–	–	–
CCOC(=O)c1c(-c2ccccc2)csc1NC(=O)CSc1nnnn1C	–	?	31.6µM	–	–
O=C(C[n+]1ccccc1)Nc1ccccc1Br	1.8µM	·	·	–	–
C/C(Cn1nnc([N+](=O)[O-])n1)=N\NC(=O)c1ccc(Cl)c(Cl)c1	28µM	?	–	–	–
COC(=O)c1cc(NCc2cccs2)ccc1N1CCOCC1	18µM	–	–	–	–
COc1ccc(C/C(C)=N/NC(=S)Nc2ccccc2)cc1	22µM	–	–	–	–
O=C1CC(c2ccccc2)CC(=O)C1CS(=O)(=O)c1ccccc1 (stereo not given)	11µM	·	·	–	–
Cc1ccc(N2C(=O)C3C(C2=O)C2C=CC3C23CC3)c([N+](=O)[O-])c1 (stereo not given)	2.5µM	–	·	–	–
O=C(c1coc2ccc(O)cc12)C1CC1	2.8µM	–	–	–	–
C=CCn1c(-c2ccco2)n[nH]c1=S	?	–	–	–	–
COc1ccc(NC(=O)c2ccc(COc3ccccc3)o2)cc1	?	–	–	–	?

High-throughput results: PubChem BioAssay, National Center for Advancing Translational Sciences (NCATS)
